Screening results as filed in PubChem.
HTT ATP protect: qHTS Multiplex Assay to Identify Dual Action Probes in a Cell Model of Huntington: Cytoprotection (ATP); Potency, µM (series often up to 56.4 µM), for the others: cytoprotection (ATP increase), usual class: activators; PC12 HTT-Q103 induced, cytoprotection, ATP luminescence, 40 h; 0.14% of 230,000 active; also: potency is read from the fitted curve at half-maximal effect; % of control where 0% means no effect; nearly all actives have a fitted effect of over 45% in size
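ATP quantification (ATPlite) reports survival of PC12 cells in which tebufenozide, 100 nM final, switches on Htt exon 1 with 103 glutamines linked to GFP; compounds are titrated.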
PNC inhibitor: High Content Assay for Compounds that inhibit the Assembly of the Perinucleolar Compartment; AID 2417, 2010; 3.1% of 140,000 active; activity change (PNC), negative = inhibition, % at 10 µM; PC3M PTB-GFP, PNC prevalence imaging, 16 h; hits give low values;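 active = readout at or below -70, meaning at least 70% loss of cells showing the perinucleolar compartment, a nuclear body marking cancer cells; inconclusive = readout between -30 and a set limit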;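 also: plate controls were DMSO wells for no effect and camptothecin positive control wells for full effect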
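Read-out is percentage of cells bearing a perinucleolar compartment, from automated 20x imaging of fixed, Hoechst-stained PC3M PTB-GFP cells. Cells were seeded 4 h, then exposed 16 h to compound (23 nl of library stock) in duplicate plates.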
HttQ103 aggreg: qHTS Multiplex Assay to Identify Dual Action Probes in a Cell Model of Huntington: Aggregate Formation (GFP). PC12 HttQ103-GFP aggregates, Acumen cytometry, 40 h. 1.1% of 220,000 active. Potency, µM (highest dose often 46.1 µM), inactives show top-dose activity change, negative = inhibition, most hits filed as inhibitors; also: potency is read from the fitted curve at half-maximal effect; % is scaled to controls: 0 for no effect and ±100 for the full control effect; nearly all actives have a fitted effect of over 60% in size
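Compounds (qHTS titration) were added to PC12 cells expressing an ecdysone-driven HTT exon 1 Q103–GFP fusion after induction with 100 nM tebufenozide. Aggregate formation was measured as GFP objects in cell lysates.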
Starred values were filed as active, the others as inactive; ? = inconclusive; / = not tested or not shown; ! = not confirmed by another sample; [ ] = remark or other dose. The entries come from a sample that favours hits as a whole. Unless noted, calls follow the shape of the dose curve; as a rule, active = well fitted curve in the direction sought with a large enough effect; inconclusive = small, poorly fitted or top-dose-only effect, or another doubt; inactive = no such curve, though single readings can be large; an effect the other way counts as inactive or inconclusive.

SMILES	HTT ATP protect	PNC inhibitor	HttQ103 aggreg
CS(=O)(=O)N(Cc1ccc(Cl)cc1)c1ccc(C(=O)Nc2cccnc2)cc1	-5.7%	?	-8.4%
O=C(O)CCc1nn2cc(-c3ccccc3)nc2[nH]c1=O	-50.7%[10 µM]	-100.0*	-5.1%
CC(=O)N(c1ccc2oc(=O)sc2c1)S(=O)(=O)c1cccs1	?	-0.8	?
Nc1nc(CC(=O)O)cs1	1.2%	/	/
COc1cc(OC)c(C2SCCS2)c(OC)c1	/	?	-7.2%
COC(=O)c1ccc(-c2nn(C)c(=O)c3ccccc23)cc1	-7.0%[10 µM]	-108.4*	-4.9%
CCOC(=O)Nc1nnc(-c2ccccc2OC)s1	6.1%[10 µM]	-118.9*	4.9%
O=C1N/C(=C/c2ccc(Br)s2)C(=O)N1c1ccccc1	-8.1%[10 µM]	/	-7.1%[9.22 µM]
CCOC(=O)C1CCN(S(=O)(=O)c2ccc(C(C)=O)cc2)CC1	6.7%[10 µM]	-100.0*	1.0%
CNc1ncnc2c1ncn2[C@@H]1O[C@@H](CO)[C@H](O)[C@@H]1O	12.4%[1.9 µM]	/	/
CCOC(=O)c1ccc(NC(=O)c2n[nH]c(=O)c3ccccc23)cc1	-17.6%	/	13.8%
O=C(Cn1cnc2c(nnn2Cc2ccccc2)c1=O)N1CCN(c2ccccc2)CC1	3.2%[10 µM]	?	-1.3%
O=c1[nH]c(=S)[nH]c2c1CN(CCCN1CCOCC1)CN2	-0.9%[10 µM]	/	/
CCOC(=O)C1=C(CC)OC(N)=C(C#N)C1c1cccs1 (configuration not stated)	7.1%	-6.6	11.0%
CC(C)C(c1nnnn1CC1CCCO1)N1CCN(Cc2ccc3c(c2)OCO3)CC1 (configuration not stated)	-4.0%[1.9 µM]	3.7	-9.5%
C=CCn1c(=N)c(C(=O)OC)cc2c(=O)n3cccc(C)c3nc21	-2.0%	-26.5	-13.9%
O=C(Nc1ccc(S(=O)(=O)N2CCCC2)cc1)C1COc2ccccc2O1 (configuration not stated)	-4.1%	-90.4*	-10.3%
COC(=O)c1cccc(N(C(=O)c2cnccn2)C(C(=O)NCc2ccccc2)c2ccco2)c1 (configuration not stated)	-8.4%	-3.9	-0.4%
O=C(c1cccc(S(=O)(=O)NCc2ccccc2)c1)N1CCCC1	-14.1%	/	-1.4%
CC(C)(C)n1nnnc1C(c1cccnc1)N1CCN(C2CCCCC2)CC1 (configuration not stated)	11.9%[10 µM]	-83.7*	2.8%
COc1ccccc1-n1c(-c2ccccc2)c[n+]2c1CCc1ccccc1-2	-86.8%	/	2.24µM*
O=C(O)c1ccc(S(=O)(=O)c2ccc3c(c2)C(=O)N(CC2CCCO2)C3=O)cc1 (configuration not stated)	4.0%	-100.0*	9.9%
CC(OC(=O)CCc1nc2ccccc2c(=O)[nH]1)C(=O)Nc1ncc(Cl)cc1Cl (configuration not stated)	-19.0%	/	-4.2%
Cc1nnc(NC(=O)CSC2CCCCC2)s1	-14.5%	?	-15.6%
CCCC12CN3CC(C)(CN(C1)C3c1ccco1)C2=O (configuration not stated)	13.2%	/	-13.3%
SMILES	HTT ATP protect	PNC inhibitor	HttQ103 aggreg
O=C(CCCN1C(=O)c2cccc3cccc(c23)C1=O)N1CCN(c2ccccc2O)CC1	10.5%[10 µM]	40.4	0.7%
Cc1cccc(-n2c(C)n[nH]c2=S)c1	3.55µM*	129.0	11.7%
O=C(NN1C(=O)C2C3C=CC(C3)C2C1=O)c1ccccc1 (configuration not stated)	2.8%[10 µM]	/	2.9%[9.22 µM]
Cc1cccc(NC(=O)c2ccccc2[N+](=O)[O-])n1	-9.9%	-23.7	-1.3%
Nc1nc(SCC(=O)Nc2ccc(Oc3ccccc3)cc2)n[nH]1	-11.6%[10 µM]	?	4.6%
COC(=O)C(NC(=O)C(C)Oc1ccccc1)C(C)C (configuration not stated)	-9.4%[0.074 µM]	10.8	-9.6%
CC(C)(C)C(=O)NC(=S)NNC(=O)c1ccncc1	-36.2%	/	22.5%[9.22 µM]
Nc1cc(=O)[nH]c(=S)n1-c1ccccc1	-2.9%	9.7	7.5%
O=C(O)C1CCN(S(=O)(=O)c2ccc(Oc3ccccc3)cc2)CC1	-6.2%	-82.6*	-18.4%
COc1ccc(S(=O)(=O)NC(CC(=O)N2CCc3ccccc32)c2ccco2)cc1 (configuration not stated)	11.0%	-82.0*	0.6%
Cc1ccc(C(=O)OCc2cc3ccccc3[nH]c2=O)cc1	-8.4%	-22.6	10.3%
COc1cc(NC(=O)c2cccs2)c(OC)cc1NC(=O)c1ccco1	-2.0%[10 µM]	-113.8*	7.6%
CCN(CC)CCNC(=O)c1cc2c(-c3ccc(Cl)cc3)nn(C)c2s1	-90.0%	4.5	1.0%
COc1ccccc1/C=C/C(=O)NC(=S)NC(C)C	-2.6%[10 µM]	-25.2	14.6%
CC(C)NC(=O)NC(=O)COC(=O)c1ccc(S(=O)(=O)Nc2ccccc2)cc1	-19.8%	/	0.6%
COc1ccc(S(=O)(=O)N2CCCCCC2)cc1NC(=O)Cc1ccccc1F	2.4%[10 µM]	/	-7.5%[9.22 µM]
COc1cc(OC)cc(C(=O)Oc2c(CN3CCOCC3)cc(Cl)c3cccnc23)c1	-75.6%[10 µM]	/	4.47µM*
CCN1c2ccccc2N(C)C1(C)c1ccccc1 (configuration not stated)	16.1%[10 µM]	-13.5	12.6µM*
O=[N+]([O-])c1ccc(OCC(O)CNCCNc2nccc(C(F)(F)F)n2)cc1 (configuration not stated)	27.4%[10 µM]	/	3.0%[9.22 µM]
O=C(O)C1CCN(S(=O)(=O)c2cccnc2)CC1	21.9%	25.6	11.3%
CCC(C)Oc1cccc(OCCCCN2C(=O)NC(C)(C)C2=O)c1 (configuration not stated)	0.8%[10 µM]	-95.9*	-8.2%
Cc1ccc(C(=O)CSC2=C(C#N)C(c3ccco3)C3=C(CCCC3=O)N2)cc1 (configuration not stated)	-89.7%	-2.0	-7.6%
CC1CC(C)CN(S(=O)(=O)c2ccc(C(=O)Nc3nnc(-c4cccs4)o3)cc2)C1 (configuration not stated)	-71.4%	31.7	7.94µM*
CN(C)C=Nc1ncc2c3ccccc3n(CCN(C)C)c2c1C#N	-28.5%[0.074 µM]	58.9	2.82µM*
CCC(=O)N1C(=O)CCN(C(C)=O)c2ccccc21	-14.4%[10 µM]	-93.7*	4.6%
SMILES	HTT ATP protect	PNC inhibitor	HttQ103 aggreg
CCC(C)NC(=O)c1n[nH]c(=O)c2ccccc12 (configuration not stated)	-8.5%	-100.0*	?
Cn1nnnc1SCCNCc1ccccc1OCc1ccc(Cl)cc1	-3.0%[10 µM]	-16.0	-5.6%
CC(C)NC(=O)NC(=O)COC(=O)c1ccc(OC(F)(F)F)cc1	/	-88.8*	2.8%
Nc1nc(SCC(=O)Nc2ccccc2Sc2ccccc2)n[nH]1	-7.8%	-111.3*	33.0%
COc1ccc(-c2cc(-c3ccccc3)nc(-c3ccc4c(c3)NC(=O)CO4)c2)cc1	-49.1%	?	-9.2%
COCCNC(=O)C1(CC(C)C)C=CCN1C(C)=O (configuration not stated)	11.4%	/	/
O=C(NC1CCCc2ccccc21)c1cccnc1 (configuration not stated)	2.1%	-24.1	11.3%
CN(C)C(=O)N1CCN(C(=O)N(C)C)CC1	-2.1%	-9.2	0.7%
CCCCNC(=O)CCCCC(=O)N/N=C/c1cccc(Cl)c1	/	5.5	-7.7%
O=C(CN1CCN(C/C=C/c2ccccc2)CC1)Nc1cc([N+](=O)[O-])ccc1Cl	/	-123.8*	-10.7%
COc1cc(CNc2ccc(N3CCOCC3)cc2)cc(Br)c1OC	5.8%	/	-0.1%
COC(=O)c1c(NC(=O)c2cccnc2)sc(C(=O)N(C)C)c1C	1.26µM*	-12.6	2.0%
Cc1cc(C(=O)N2CCN(S(=O)(=O)c3ccccc3F)CC2)c(C)o1	12.1%	/	-0.3%
CN1CCN(c2nnc(-c3cccs3)c3ccccc23)CC1	-39.7%	/	7.6%
